Test results taken from PubChem BioAssay (EPA / NIEHS).
Inconclusive results are not listed. The source made the active and inactive calls. How the source made its calls: active means hit-call score of the fitted dose curve at least 0.9, where 1 is the maximum; inconclusive means response in the unintended direction; inactive means score below 0.9.

What follows are molecules tested against human RAR-related Orphan Receptor gamma (RORg), RORC (gene 6097) (UniProt P51449) (assay: ATG_RORg_TRANS: Attagene TRANS-FACTORIAL HepG2 Assay for human RAR-related Orphan Receptor gamma (RORg) (AID 2283011)).
human RAR-related Orphan Receptor gamma (RORg), RORC (gene 6097), sequence (P51449 whole entry, looked up, the tested form may be a part): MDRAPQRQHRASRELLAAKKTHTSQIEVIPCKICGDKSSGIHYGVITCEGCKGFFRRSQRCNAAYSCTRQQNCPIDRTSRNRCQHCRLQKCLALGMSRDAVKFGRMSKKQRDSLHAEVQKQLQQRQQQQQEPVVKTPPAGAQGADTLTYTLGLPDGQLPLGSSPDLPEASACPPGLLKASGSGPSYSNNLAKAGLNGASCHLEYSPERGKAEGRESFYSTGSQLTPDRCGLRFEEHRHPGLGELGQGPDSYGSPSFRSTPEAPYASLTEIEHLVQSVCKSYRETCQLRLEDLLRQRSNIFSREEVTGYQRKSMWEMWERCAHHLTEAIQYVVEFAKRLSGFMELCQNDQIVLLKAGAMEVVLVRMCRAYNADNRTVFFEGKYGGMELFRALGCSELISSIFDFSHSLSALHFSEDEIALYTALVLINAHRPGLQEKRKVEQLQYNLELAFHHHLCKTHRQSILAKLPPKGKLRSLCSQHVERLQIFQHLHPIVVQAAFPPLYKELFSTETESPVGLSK
Procedure, shortened: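 Activity is scored as increase in GAL4-UAS reporter mRNA over DMSO, detected by fluorescent RT-PCR and capillary electrophoresis in HepG2 cells transiently expressing a RORg-Gal4 chimera, 24 h after dosing.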

outcome, inactive:
CCCC(=O)OC/C=C(\C)CCC=C(C)C
COC(=O)c1ccccc1
O=S(=O)(O)c1cccc2ccccc12
C/C=C(\C)C(=O)OCC/C=C\CC
CC/C=C\CC/C=C/C(OCC)OCC
C=CCOCC(CC)(CO)COCC=C
CN1CCCC1
O=[N+]([O-])c1ccccc1C(F)(F)F
CCC(=O)OCc1ccc(OC)cc1
CCC(C)=NO
COc1cccc(OC)c1C(=O)O
C=C1CC[C@H]2C[C@@H]1C2(C)C
Cc1cc2nc3c(=O)[nH]c(=O)nc-3n(C[C@H](O)[C@H](O)[C@H](O)CO)c2cc1C
Cc1cc(-n2nc3ccc(Cl)cc3n2)c(O)c(C(C)(C)C)c1
NC(=O)c1ccc(N)cc1
CC(C)=CCOC(=O)c1ccccc1
CC(C)(C)NC(=O)[C@@H]1CN(Cc2cccnc2)CCN1C[C@@H](O)C[C@@H](Cc1ccccc1)C(=O)N[C@H]1c2ccccc2C[C@H]1O
Oc1cccc2ccccc12
C=CN1CCCCCC1=O
CC(=O)CCc1ccccc1
